The text below walks through data of PubChem BioAssay AID1224860 (National Center for Advancing Translational Sciences (NCATS), 2016).

Records with an inconclusive call do not appear. The source made the active and inactive calls. Calls follow the shape of the dose curve; as a rule, active = well fitted cell-killing curve with a large enough effect; inconclusive = small, poorly fitted or top-dose-only effect; inactive = flat fitted curve, though single readings scatter.

A short description of this assay: Compound cytotoxicity measured by an ATP content assay as a counter-screen for lead compounds in human iPSC derived neural progenitor cells (hNPCs). To be noted: human iPSC-derived NPC viability, ATP luminescence; series mostly up to 46.1 µM; activity, negative = cytotoxicity: at the top concentration. The method, then: National Center for Advancing Translational Sciences [NCATS] Johns Hopkins University School of Medicine Florida State University Assay Overview: Many compounds can cause cytotoxicity at high compound concentrations. […] The compound cytotoxicity may also cause side effects or toxicity in human. Thus, the compound cytotoxicity needs to be measured in each cell type and each compound incubation time - same as these in the compound screening assay. The compound cytotoxicity can be measured by cell viability assays such as the ATP content assay. We use an ATP content assay kit for cell viability measurement. It measures ATP content (level) in human iPSC derived neural progenitor cells (hNPCs) using a luminescence readout that is proportional to viable cell numbers. Decrease in the luminescence signal after the compound treatment indicates reduced cell viability and cell death caused by compound treatment.
Assay Protocol Summary: The medium for hNPCs consists of DMEM/F12, N2 supplement (ThermoFisher, Cat.# 17502048), NEAA (ThermoFisher, Cat. # 11140050), 2 ug/ml heparin, 2 uM cyclopamine, and B27 (ThermoFisher, Cat. # 17504044). The ATP content assay kit (PerkinElmer, Cat.# 6016731) was used to determine cell viability. The reagent was reconstituted and prepared as described by the manufacturer. Cells were seeded in 384- or 1536-well assay plates and cultured at 37 C with 5% CO2 for 16 to 20 hours. The typical cell seeding density in the 1536-well plate assay is 350 cells/well in 3 ul medium for hNPCs in the tissue cultured treated/PDL coated plates. Compounds were added to cells and incubated for a specific time such as 6, 24, or 72 hours before addition of the reagent mixture of the ATP content assay kit at 1:1 ratio. After incubation at room temperature for 10 minutes, the luminescence intensity in assay plates was measured using a ViewLux plate reader (PerkinElmer). […] The percentage inhibitions of the decreased cell viability by small molecules were then calculated that indicate compound cytotoxicity.
With `Cc1c(N)c(=O)n(-c2ccccc2)n1C`, the “activity, negative = cytotoxicity” value was -10.4% (inactive).

`C[C@@H]1CCN(C(=O)CC#N)C[C@H]1N(C)c1ncnc2[nH]ccc12`: the “activity, negative = cytotoxicity” value is -3.45% (inactive).

For `C[C@@H](N)c1ccc(C(=O)Nc2ccnc3[nH]ccc23)cc1`, the “activity, negative = cytotoxicity” value was 7.73% (inactive).

For `CN(C)c1ccc2cc(C(=O)N[C@@H](CCCN=C(N)CCl)C(=O)NCc3ccccc3)ccc2c1`, the “activity, negative = cytotoxicity” value was -7.42% (inactive).

For `O=C(O)[C@H](CC(=O)N1C[C@@H]2CCCC[C@H]2C1)Cc1ccccc1`, the “activity, negative = cytotoxicity” value was 9.38% (inactive).

As to `CN(C)c1ccc(/C=C2\C(=O)Nc3ccccc32)cc1`, the Potency was 8.69 µM (active).

Take `CC1(C)OC2=C(C(=O)c3ccccc3C2=O)[C@H](NCc2ccccc2)[C@H]1O`: the Potency was 3.98 µM (active).

Take `[O-][n+]1ccccc1SSc1cccc[n+]1[O-]`: the Potency is 0.112 µM (active).

For `OCc1ccc(-c2ccc(-c3ccc(CO)s3)o2)s1`, the Potency is 10.9 µM (active).

For the compound `COc1cc2nc(N3CCN(C(=O)C4CCCO4)CC3)nc(N)c2cc1OC` (stereo not given), the “activity, negative = cytotoxicity” value is 0.309% (inactive).

In the case of `O=C(O)c1ccccc1Nc1cccc(C(F)(F)F)c1`, the “activity, negative = cytotoxicity” value is -6.8% (inactive).

Consider `COc1cccc(-c2cc(=O)c3ccccc3o2)c1N`, for which the Potency was 15.5 µM (active).

For the compound `CC=CC[C@@H](C)C(=O)[C@H]1C(=O)N[C@@H](C(C)C)C(=O)N(C)CC(=O)N(C)[C@@H](CC(C)C)C(=O)N[C@@H](C(C)C)C(=O)N(C)[C@@H](CC(C)C)C(=O)N[C@@H](C)C(=O)N[C@H](C)C(=O)N(C)[C@@H](CC(C)C)C(=O)N(C)[C@@H](CC(C)C)C(=O)N(C)[C@@H](C(C)C)C(=O)N1C`, the “activity, negative = cytotoxicity” value was -13.2% (inactive).

`CCC(C(=O)O)c1ccc(N2Cc3ccccc3C2=O)cc1` (stereo not given): the “activity, negative = cytotoxicity” value is -23.9% (inactive).

In the case of `CCOCCOC(=O)/C=C/c1ccc(OC)cc1`, the “activity, negative = cytotoxicity” value was 6.33% (inactive).

With `Nc1nc2ccc([N+](=O)[O-])cc2s1`, the “activity, negative = cytotoxicity” value is 1.04% [at 88.3 µM] (inactive).

Regarding `COCCn1c2c([n+](Cc3cnccn3)c1C)C(=O)c1ccccc1C2=O`, the Potency was 0.69 µM (active).

Consider `O=c1cc(-c2ccccc2)oc2cc(O)cc(O)c12`, for which the “activity, negative = cytotoxicity” value is -13.1% (inactive).

Consider `CC1(C)Cc2c(sc(NC(=S)NC(=O)c3ccccc3)c2C(=O)O)CO1`, for which the “activity, negative = cytotoxicity” value is 2.96% (inactive).

Turning to `O=C(c1ccccc1)c1ccc2n1CCC2C(=O)O` (stereo not given), the “activity, negative = cytotoxicity” value is 6.4% (inactive).

For the compound `Cc1ccc(O)c(N=Nc2ccccc2)n1`, the Potency is 4.35 µM (active).

On to `COc1ccc(-c2cc(=O)c3c(O)cc(O)cc3o2)cc1O`, for which the “activity, negative = cytotoxicity” value is -5.38% (inactive).

With `CCCS(=O)c1ccc2nc(NC(=O)OC)[nH]c2c1` (stereo not given), the “activity, negative = cytotoxicity” value is -9.42% (inactive).

With `O=c1[nH]nc(Sc2ncc([N+](=O)[O-])s2)n1-c1ccc2c(c1)OCCO2`, the Potency is 1.73 µM (active).

Regarding `COc1ccc2nc(NC(=O)Nc3ccccc3)sc2c1`, the Potency was 7.74 µM (active).

Turning to `CCCCCCOc1ccccc1C(N)=O`, the “activity, negative = cytotoxicity” value was 16.5% (inactive).

As for `NC(=O)c1cccc2[nH]c(-c3ccc([C@H]4CCCN4)cc3F)nc12`, the Potency was 4.35 µM (active).

Regarding `CC(=O)Nc1ccc([C@H](C)C(=O)Nc2ncc(C(C)C)s2)cc1`, the “activity, negative = cytotoxicity” value is -9.01% (inactive).

`N#C/C(=C\c1ccc(O)c(O)c1)C(=O)Nc1ccccc1`: the “activity, negative = cytotoxicity” value is -10.4% (inactive).

In the case of `CCCCCNC(=O)N1CCC(CN(Cc2ccc(Cl)cc2)Cc2ccc([N+](=O)[O-])s2)C1` (stereo not given), the “activity, negative = cytotoxicity” value is 1.44% (inactive).

`CCCCCCCCCCCC(=O)[O][Sn]([CH2]CCC)([CH2]CCC)[O]C(=O)CCCCCCCCCCC`: the “activity, negative = cytotoxicity” value is -2.8% (inactive).

For `CN(C)c1cc(NC(=O)CNC(C)(C)C)c(O)c2c1C[C@@H]1C[C@H]3[C@H](N(C)C)C(=O)C(C(N)=O)=C(O)[C@@]3(O)C(=O)C1=C2O`, the “activity, negative = cytotoxicity” value is -7.78% (inactive).

Take `O=S(=O)(O)CCSSCCS(=O)(=O)O`: the “activity, negative = cytotoxicity” value is -10.7% (inactive).

With `CC(O)=C(C#N)C(=O)Nc1ccc(C(F)(F)F)cc1`, the Potency is 13.8 µM (active).

As for `O=C(O)c1cc([N+](=O)[O-])ccc1NCCCc1ccccc1`, the “activity, negative = cytotoxicity” value was -8.18% (inactive).

With `O=C1c2ccccc2-[n+]2ccc3c([nH]c4ccccc43)c21`, the Potency was 2.18 µM (active).

Take `CNC1[C@H](O)C(O[C@@H]2C(O)C(O[C@H]3O[C@H]([C@@H](C)NC)CC[C@H]3N)[C@@H](N)C[C@H]2N)OC[C@]1(C)O` (stereo not given in full): the “activity, negative = cytotoxicity” value was 2.79% (inactive).

Turning to `C[C@H](NC(=O)C(=O)Nc1ccccc1C(C)(C)C)C(=O)N[C@@H](CC(=O)O)C(=O)COc1c(F)c(F)cc(F)c1F`, the “activity, negative = cytotoxicity” value is -0.979% (inactive).

On to `Cc1[nH]c(C=C2C(=O)Nc3ccccc32)c(C)c1CCC(=O)O`, for which the “activity, negative = cytotoxicity” value was 5.02% (inactive).

`N#CC1(c2ccc(NC(=O)c3cccnc3NCc3ccncc3)cc2)CCCC1`: the “activity, negative = cytotoxicity” value was -21.9% (inactive).
